According to PubChem BioAssay (Tox21):
Inconclusive results are not listed. Where a call stands in place of a potency, no number is given. Unmarked numbers belong to inactive results. Active and inactive are the calls of the source. Calls follow the shape of the dose curve; as a rule, active = well fitted cell-killing curve with a large enough effect in the repeat runs; inconclusive = weak or mixed curves, or effect the other way; inactive = flat fitted curve, though single readings scatter.

Test: Nuclear factor erythroid 2-related factor 2/antioxidant responsive element (Nrf2/ARE) small molecule agonists: qHTS cell viability counter screen in human keratinocytes (AID 1919968); also: nearly all actives have a fitted effect of over 55% in size
Conditions: KeratinoSens HaCaT ARE cells viability, CellTiter-Fluor, 24 h; series mostly up to 92.4 µM
Text: U.S. Tox21 Program National Center for Advancing Translational Sciences [NCATS] Division of Preclinical Innovation [DPI] U.S. Environmental Protection Agency [EPA] National Institutes of Environmental Health Sciences [NIEHS] National Toxicology Program [NTP] U.S. Food and Drug Administration [FDA] Tox21 Assay Overview: Oxidative stress has been implicated in the pathogenesis of a variety of diseases ranging from cancer to neurodegeneration. The antioxidant response element (ARE) signaling pathway plays an important role in the amelioration of oxidative stress. The KeratinoSens (Givaudan, Switzerland) is an in vitro test method which quantifies luciferase induction as a measure of activation of Keap1-Nrf2-antioxidationt/electrophile response element (ARE) dependant pathway in HaCaT human keratinocytes stably transfected with a selectable plasmid. The KeratinoSens assay is a cell-based assay with a reporter cell line to detect potential skin sensitizers by their ability to induce the Nrf2/ARE-response. The activation of the report gene under culture conditions can be detected by ONE-Glo Luciferase Assay System (Promega, Madison, WI). This cell line has been used to screen the Tox21 10K compound library to identify agonists that induce oxidative stress. The cytotoxicity of the Tox21 compound library against the KS-ARE cell line was tested in parallel by measuring the cell viability using CellTiter- Fluor assay system (Promega, Madison, WI) in the same wells.
Tox21 Assay Protocol Summary: HaCaT derived cell line KeratinoSens were dispensed at 1,500 cells/5uL/well in 1536-well white wall/solid bottom plates using a Multidrop Combi (ThermoFisher Scientific, Waltham, MA) dispenser. After the assay plates were incubated at 37 C/5% CO2 for 5 h, 23 nL of compounds dissolved in DMSO, positive controls or DMSO only was transferred to the assay plate by a pintool workstation (Kalypsys, San Diego, CA). The plates were incubated at 37 C/5% CO2 for 23 h, followed by addition of 1uL/well of CellTiter-Fluor reagent into the assay plates using a Flying Reagent Dispenser (Aurora Discovery, San Diego, CA) for cell viability readout that measures cytotoxicity. After 1 h incubation at 37 C/5% CO2 the fluorescence intensity was measured using a ViewLux (PerkinElmer, Shelton, CT) plate reader.
Potency is read from the fitted curve at half-maximal effect.

| SMILES | Potency | activity change, negative = cytotoxicity |
| --- | --- | --- |
| CC[N+](C)(CC)CCOC(=O)C(O)(c1ccccc1)C1CCCCC1 (stereo not given) | inactive |  |
| NCC1CCC(C(=O)Oc2ccc(CCC(=O)O)cc2)CC1 (stereo not given) | inactive |  |
| CCS(=O)(=O)CCn1c([N+](=O)[O-])cnc1C | inactive |  |
| NC(=O)C1(N2CCCCC2)CCN(CCCC(=O)c2ccc(F)cc2)CC1 | inactive |  |
| CC(=O)Nc1ccc(N)cc1 | inactive |  |
| Cc1cccc(Nc2ccncc2S(=O)(=O)NC(=O)NC(C)C)c1 | inactive |  |
| CO[C@@H]1[C@@H](OC(N)=O)[C@@H](O)[C@H](Oc2ccc3c(O)c(NC(=O)c4ccc(O)c(CC=C(C)C)c4)c(=O)oc3c2C)OC1(C)C | inactive |  |
| CNC(=O)c1ccccc1Sc1ccc2c(/C=C/c3ccccn3)n[nH]c2c1 | inactive |  |
| O=P(O)(O)C(O)(Cc1cccnc1)P(=O)(O)O | inactive |  |
| C=C(C)C(=O)OCCOCC | inactive |  |
| Cc1c(N)cccc1[N+](=O)[O-] | inactive |  |
| C=CCCCCCCCCC=O | inactive |  |
| O=C(C1CCCCC1)N1CC(=O)N2CCCc3ccccc3C2C1 (stereo not given) | inactive |  |
| C=CC(=O)OCCCl | inactive |  |
| CC(C)(c1ccc(Oc2ccc3c(c2)C(=O)OC3=O)cc1)c1ccc(Oc2ccc3c(c2)C(=O)OC3=O)cc1 | inactive |  |
| CNCCC(Oc1ccccc1OC)c1ccccc1 (stereo not given) | inactive |  |
| Cc1ccc2sc3cccc(C)c3c2c1 | inactive |  |
| Cc1ccc(N)nc1 | inactive |  |
| O=C(/C=C/c1ccccc1)OCCCc1ccccc1 | inactive |  |
| COC(=O)c1ccccc1Cl | inactive |  |

| SMILES | Potency | activity change, negative = cytotoxicity |
| --- | --- | --- |
| Cc1ccnc2ccccc12 | inactive |  |
| O=c1c2ccccc2nnn1CCl | inactive |  |
| CCN(CC)CCOC(=O)C(c1ccccc1)c1ccccc1 | inactive |  |
| Cc1cccc(C(=O)O)c1[N+](=O)[O-] | inactive |  |
| CCCCC(=O)O[C@]1(C(=O)CO)CC[C@H]2[C@@H]3CCC4=CC(=O)CC[C@]4(C)[C@H]3[C@@H](O)C[C@@]21C | inactive |  |
| FC(F)OC(Cl)C(F)(F)F (stereo not given) | inactive |  |
| CC12CCC(CC1=O)C2(C)C (stereo not given) | inactive |  |
| CCN(CC)CCOc1ccc(C(O)(Cc2ccc(Cl)cc2)c2ccc(C)cc2)cc1 (stereo not given) | 26.6 µM (active) |  |
| CCOC(=O)COc1ccc(C)cc1 | inactive |  |
| CCn1ccnc1CC1COc2ccccc2O1 (stereo not given) | inactive |  |
| CNC(=O)c1ccccc1 | inactive |  |
| C=CCn1c(=O)n([C@@H]2O[C@H](CO)[C@@H](O)[C@H]2O)c2nc(N)[nH]c(=O)c21 | inactive |  |
| CC(C)(O)CCc1ccccc1 | inactive |  |
| CC(C)c1ccc2sc3ccccc3c(=O)c2c1 | inactive |  |
| Cc1c(N)cccc1Cl | inactive |  |
| CC(=O)C=O | inactive |  |
| COc1ncnc(NS(=O)(=O)c2ccc(N)cc2)c1OC | inactive |  |
| N[C@@H](CSCCCO)C(=O)O |  | 5.92% [at 19 µM] |
| CCCCCCCCCCCCCOP(=O)(O)O | inactive |  |
| CC(=O)OC[C@H]1O[C@@H](n2ncc(=O)[nH]c2=O)[C@H](OC(C)=O)[C@@H]1OC(C)=O | inactive |  |
